Hit rate of the full screen: of about 310,000 compounds, about 2,200 (0.71%) showed an effect of 50% or more. Effects have a minus sign here. The full list was thinned out, with strong results kept by preference.
biological target: human ether-à-go-go-related gene (hERG) potassium channel (human, UniProt Q12809); test: primary screen, population patch clamp on CHO cells stably expressing hERG; higher = less effect of the substance
Sequence (Q12809 whole entry, looked up): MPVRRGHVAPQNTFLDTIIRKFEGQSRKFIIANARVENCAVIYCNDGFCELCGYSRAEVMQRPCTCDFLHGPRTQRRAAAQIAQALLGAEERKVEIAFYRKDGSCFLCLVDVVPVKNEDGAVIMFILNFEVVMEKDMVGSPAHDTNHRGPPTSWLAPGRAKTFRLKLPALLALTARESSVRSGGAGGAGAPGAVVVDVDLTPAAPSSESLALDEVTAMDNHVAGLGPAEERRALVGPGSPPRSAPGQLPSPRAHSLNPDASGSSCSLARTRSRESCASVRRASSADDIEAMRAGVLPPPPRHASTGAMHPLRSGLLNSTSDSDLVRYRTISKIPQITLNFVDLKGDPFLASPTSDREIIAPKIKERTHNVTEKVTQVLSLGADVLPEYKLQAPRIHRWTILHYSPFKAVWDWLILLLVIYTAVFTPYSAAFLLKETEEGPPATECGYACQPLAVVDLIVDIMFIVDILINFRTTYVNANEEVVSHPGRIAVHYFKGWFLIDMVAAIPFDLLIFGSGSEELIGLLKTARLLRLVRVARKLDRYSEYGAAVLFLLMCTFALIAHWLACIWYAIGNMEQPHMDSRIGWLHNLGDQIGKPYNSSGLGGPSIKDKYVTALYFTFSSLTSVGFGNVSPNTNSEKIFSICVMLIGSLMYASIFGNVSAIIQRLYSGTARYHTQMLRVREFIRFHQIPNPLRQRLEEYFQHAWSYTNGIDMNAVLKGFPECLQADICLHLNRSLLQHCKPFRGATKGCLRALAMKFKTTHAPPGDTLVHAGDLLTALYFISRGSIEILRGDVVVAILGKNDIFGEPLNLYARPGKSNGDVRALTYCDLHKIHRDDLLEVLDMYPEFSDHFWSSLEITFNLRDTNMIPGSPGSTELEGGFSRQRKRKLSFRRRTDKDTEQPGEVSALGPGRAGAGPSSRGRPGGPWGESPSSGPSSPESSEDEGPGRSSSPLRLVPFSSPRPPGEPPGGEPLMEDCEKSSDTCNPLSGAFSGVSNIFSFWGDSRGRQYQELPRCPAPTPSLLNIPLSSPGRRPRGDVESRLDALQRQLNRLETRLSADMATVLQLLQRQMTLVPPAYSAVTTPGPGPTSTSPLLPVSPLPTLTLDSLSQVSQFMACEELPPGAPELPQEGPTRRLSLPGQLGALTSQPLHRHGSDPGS

Going from Cc1[nH]nc2c1C(c1ccccc1F)CC(=O)N2 (stereo not drawn) to O=C(NCc1ccco1)c1n[nH]c(=O)c2ccccc12, the “hERG current change (%, negative = inhibition) at 1uM” value rises from -1.84% to 11.8%.

First: Cc1c(Cl)cccc1NC(=O)COc1ccc(S(=O)(=O)N2CCOCC2)cc1
Second: CCOc1ccc(S(=O)(=O)NN=C2CCN(C(C)=O)CC2)cc1
The “hERG current change (%, negative = inhibition) at 1uM” value of the first is higher: 3.86% for the first, 2.55% for the second.

First: Cc1ccc(S(=O)(=O)N2CCN(CC(=O)NC3CCCc4ccccc43)CC2)cc1C.O=C(O)C(=O)O (stereo not drawn)
Second: Brc1ccc2c(c1)C(OC1CN3CCC1CC3)c1ccccc1CS2.O=C(O)/C=C\C(=O)O (stereo not drawn)
The “hERG current change (%, negative = inhibition) at 1uM” value of the first is higher: 1.77% for the first, -27.6% for the second.

Compared with CCC(=O)Nc1ccc(NC(=S)NC(=O)/C=C/c2ccco2)cc1, C/C(CC(=O)Nc1ccc(N(C)C)cc1)=N\NC(=O)c1ccc(C(C)(C)C)cc1 is higher in “hERG current change (%, negative = inhibition) at 1uM” value: 6% for the first, 15.5% for the second.

Going from Cc1ccc(-c2cc(C(=O)NCCc3ccccn3)c3ccccc3n2)c(C)c1 to COc1ccccc1Nc1c2ccccc2nc2ccccc12, the “hERG current change (%, negative = inhibition) at 1uM” value falls from -13.8% to -18.4%.

Compared with Brc1ccc(NC(c2ccccc2)c2ccncc2)cc1.Cl (stereo not drawn), Cc1ccc(Nc2c3c(nc4ccccc24)CCC3)cc1.Cl is lower in “hERG current change (%, negative = inhibition) at 1uM” value: 17.3% for the first, -57.7% for the second.

Compared with COCCNC(=O)C(c1cccs1)N(C(=O)Cn1nnc2ccccc21)c1ccccc1 (stereo not drawn), Cc1c(C(=O)N(CCc2ccccc2)Cc2ccccc2)cccc1[N+](=O)[O-] is higher in “hERG current change (%, negative = inhibition) at 1uM” value: 2.32% for the first, 12.7% for the second.

Going from CC1(C)CC2(CC(c3ccccc3)Oc3cc(O)ccc32)NC(=S)N1 (stereo not drawn) to CC1(C)CC2(CC(c3ccccc3)Oc3cc(O)ccc32)NC(=O)N1 (stereo not drawn), the “hERG current change (%, negative = inhibition) at 1uM” value rises from 6.06% to 10.8%.

Compared with CSC1=NC2(CC(c3ccccc3)Oc3cc(O)ccc32)CC(C)(C)N1 (stereo not drawn), Cl.Fc1cccc(Nc2c3c(nc4ccccc24)CCC3)c1 is higher in “hERG current change (%, negative = inhibition) at 1uM” value: -68.8% for the first, -9.35% for the second.

Compared with Cc1nnc(NC(=O)c2c(F)c(F)c(F)c(F)c2F)s1, CSc1nc(SCC(=O)NCc2ccco2)c2c3c(sc2n1)CN(C)CC3 is lower in “hERG current change (%, negative = inhibition) at 1uM” value: 15.5% for the first, 4.1% for the second.

Compared with O=C(Nc1cnccn1)C1c2ccccc2Oc2ccccc21, c1cncc(-c2nnc(SCc3cccc4ccccc34)o2)c1 is lower in “hERG current change (%, negative = inhibition) at 1uM” value: 0.161% for the first, 0.0047% for the second.

Compared with CCN1CCc2c(sc3c2c(NCc2ccco2)nc2nnnn23)C1, CN1CCc2c(sc3c2c(NCc2ccco2)nc2nnnn23)C1 is lower in “hERG current change (%, negative = inhibition) at 1uM” value: -69.3% for the first, -72.8% for the second.

Compared with CCN1CCc2c(sc(NC(=S)NC(=O)c3ccco3)c2C(N)=O)C1, Cc1nc(NCc2ccco2)c2c3c(sc2n1)CCC3 is lower in “hERG current change (%, negative = inhibition) at 1uM” value: 15.8% for the first, 2.14% for the second.

First: c1coc(CNc2ncnc3sc4c(c23)CCCCC4)c1
Second: c1ccc2c(Nc3ccc4c(c3)OCCO4)c3c(nc2c1)CCCC3
The “hERG current change (%, negative = inhibition) at 1uM” value of the first is higher: -16% for the first, -83.5% for the second.

Compared with COc1ccc(C2C(C(=O)Nc3ccccc3OC)=C(C)Nc3nnnn32)c(OC)c1 (stereo not drawn), COc1ccccc1CC(=O)Nc1ccc([N+](=O)[O-])cc1OC is higher in “hERG current change (%, negative = inhibition) at 1uM” value: 7.88% for the first, 8.75% for the second.

Compared with CC(NC(=S)NCCCN1CCOCC1)C12CC3CC(CC(C3)C1)C2 (stereo not drawn), CC(C)Cn1c(N)c(C(=O)NCCN2CCOCC2)c2nc3ccccc3nc21 is lower in “hERG current change (%, negative = inhibition) at 1uM” value: 12.9% for the first, -71.5% for the second.

Going from CCCCn1c(N)c(C(=O)NCCN2CCOCC2)c2nc3ccccc3nc21 to CCCCCn1c(N)c(C(=O)NCCN2CCOCC2)c2nc3ccccc3nc21, the “hERG current change (%, negative = inhibition) at 1uM” value rises from -21% to -0.506%.

First: OCCCC1CCCCN1Cc1nc(Cc2ccccc2Cl)no1 (stereo not drawn)
Second: CCC1CCCCN1Cc1nc(Cc2ccccc2Cl)no1 (stereo not drawn)
The “hERG current change (%, negative = inhibition) at 1uM” value of the first is lower: -65.5% for the first, 4.88% for the second.

First: Clc1ccccc1Cc1noc(CN2CCCCC2CCc2ccccn2)n1 (stereo not drawn)
Second: CCOC(=O)C1(Cc2ccccc2)CCN(Cc2cccc3nccnc23)CC1
The “hERG current change (%, negative = inhibition) at 1uM” value of the first is higher: -3.35% for the first, -10.3% for the second.

First: COC(=O)c1oc2ccccc2c1NC(=O)c1ccccc1O
Second: O=c1c2ccccc2c(C=NCCO)c(O)n1-c1ccccc1
The “hERG current change (%, negative = inhibition) at 1uM” value of the first is higher: 16.2% for the first, 11% for the second.

Compared with Cc1ccc(C)c(NC(=O)CCN2C(=O)c3ccccc3C2=O)c1, Cc1ccc2nc(C)c3c(c2c1)N(c1ccccc1)CC3 is lower in “hERG current change (%, negative = inhibition) at 1uM” value: 15.3% for the first, -70% for the second.

Going from CC(C)(C)NC(=O)CSCc1ccc(Br)cc1 to CCCn1nnnc1NCc1ccc(N2CCCC2)cc1, the “hERG current change (%, negative = inhibition) at 1uM” value falls from 1.24% to -1.22%.

First: O=C(Nc1nnc(-c2cccnc2)o1)c1cccc(Cl)c1
Second: CCCCCn1c(=NC(=O)c2cccnc2)c(C#N)cc2c(=O)n3cccc(C)c3nc21
The “hERG current change (%, negative = inhibition) at 1uM” value of the first is higher: 3.43% for the first, -5.66% for the second.

First: CCOC(=O)c1cc2c(=O)n3cccc(C)c3nc2n(CCCOC)c1=NC(=O)c1cccnc1
Second: CCOC(=O)c1cc2c(=O)n3ccccc3nc2n(CCCOC)c1=NC(=O)c1cccnc1
The “hERG current change (%, negative = inhibition) at 1uM” value of the first is lower: -65.4% for the first, -18.4% for the second.

Going from CCOCCCn1c(=NC(=O)c2cccnc2)c(C(=O)OCC)cc2c(=O)n3ccccc3nc21 to CCOC(=O)c1cc2c(=O)n3ccccc3nc2n(CCCOC)c1=NC(=O)c1ccncc1, the “hERG current change (%, negative = inhibition) at 1uM” value rises from -67.8% to -40%.

Compared with CCOCCCn1c(=NC(C)=O)c(C(=O)OCC)cc2c(=O)n3ccccc3nc21, CCOC(=O)CSc1nc2ccccc2c(=O)n1CC1COc2ccccc2O1 (stereo not drawn) is higher in “hERG current change (%, negative = inhibition) at 1uM” value: -4.7% for the first, 6.59% for the second.

First: COc1ccc(Nc2c3c(nc4ccccc24)CCC3)cc1.Cl
Second: Cl.c1ccc(Nc2c3c(nc4ccccc24)CCC3)cc1
The “hERG current change (%, negative = inhibition) at 1uM” value of the first is higher: -14.5% for the first, -33.1% for the second.

First: COc1cc(Nc2c3c(nc4ccccc24)CCC3)cc(OC)c1OC
Second: COc1cc(Nc2c3c(nc4ccccc24)CCCC3)cc(OC)c1OC
The “hERG current change (%, negative = inhibition) at 1uM” value of the first is higher: -19.4% for the first, -48.3% for the second.

Compared with N#Cc1cccc(Nc2c3c(nc4ccccc24)CCCC3)c1, N#Cc1cccc(Nc2c3c(nc4ccccc24)CCC3)c1 is higher in “hERG current change (%, negative = inhibition) at 1uM” value: -60.5% for the first, -18% for the second.

First: Cl.c1ccc2c(Nc3ccc4c(c3)OCCO4)c3c(nc2c1)CCC3
Second: Cc1ccc2nc3c(c(Nc4ccc5c(c4)OCCO5)c2c1)CCC3.Cl
The “hERG current change (%, negative = inhibition) at 1uM” value of the first is lower: -13.9% for the first, -5.67% for the second.

First: COc1ccc(Nc2c3c(nc4ccccc24)CCCC3)cc1OC
Second: COc1cc(Nc2c3ccccc3nc3ccccc23)cc(OC)c1OC
The “hERG current change (%, negative = inhibition) at 1uM” value of the first is lower: -78% for the first, -32.7% for the second.

Going from Cc1nnc(SCc2ccc(C(=O)c3ccc(Cl)cc3)o2)n1-c1ccccc1 to CC(C)CNC(=O)CSc1nnc(-c2ccccn2)n1Cc1ccccc1, the “hERG current change (%, negative = inhibition) at 1uM” value rises from -14.1% to 7.89%.

First: Cc1[nH]c2ccccc2c1/C=C/c1nc2ccccc2c(=O)n1-c1cccc([N+](=O)[O-])c1
Second: COc1cc(NS(C)(=O)=O)ccc1Nc1c2ccccc2nc2ccccc12.Cl
The “hERG current change (%, negative = inhibition) at 1uM” value of the first is higher: 8.08% for the first, -59.7% for the second.

First: CCOc1ccc(C2c3c(oc4cc(C)c(C)cc4c3=O)C(=O)N2CCCN(C)C)cc1OC (stereo not drawn)
Second: COc1c2c(cc3oc(=O)c4c5ccc(O)cc5oc4c13)OC(C)(C)CC2
The “hERG current change (%, negative = inhibition) at 1uM” value of the first is lower: 4.1% for the first, 17.1% for the second.

Compared with CCN(CC)C(=O)CN(c1cccc(OC)c1)S(=O)(=O)c1ccc(C)cc1, Cc1ccc(CNS(=O)(=O)c2ccc3c(c2)N(C)CCO3)cc1 is higher in “hERG current change (%, negative = inhibition) at 1uM” value: 13.2% for the first, 17.8% for the second.

Compared with Cc1ccc(-n2[nH]c(C)c(/C=N/Nc3ccc([N+](=O)[O-])cc3[N+](=O)[O-])c2=O)cc1C, Cc1ccc2nc(C)n(-c3ccc(F)cc3)c(=O)c2c1 is higher in “hERG current change (%, negative = inhibition) at 1uM” value: 9.38% for the first, 19% for the second.

Compared with C[C@](N)(CCP(=O)(O)O)C(=O)O.Cl, CCOc1ccc(/C=C(/NC(=O)c2ccc(Cl)cc2)C(=O)O)cc1OCC is higher in “hERG current change (%, negative = inhibition) at 1uM” value: -5.32% for the first, -4.42% for the second.

Going from O=C(CCNS(=O)(=O)c1cccc2nsnc12)Nc1ccc2c(c1)OCCO2 to CC(=O)c1ccc(NS(=O)(=O)c2ccc3c(c2)N(C)CCO3)cc1, the “hERG current change (%, negative = inhibition) at 1uM” value falls from 12% to 1.5%.

Compared with CSc1ncc(Cl)c(C(=O)[O-])n1.[NH3+]CCc1ccccc1, CCOC(=O)C1(Cc2cccc(OC)c2)CCN(Cc2ccccc2)CC1 is lower in “hERG current change (%, negative = inhibition) at 1uM” value: 0.119% for the first, -7.08% for the second.

Going from Cc1ccc(CCNC(=O)C2CCN(S(=O)(=O)N3CCC4(CC3)OCCO4)CC2)cc1 to Cc1ccc(NS(=O)(=O)c2ccc3c(c2)N(C)CCO3)cc1, the “hERG current change (%, negative = inhibition) at 1uM” value falls from 9.02% to -79.6%.

Going from Cc1nc2ccccc2n1CCc1nc2c3ccccc3nc(SCC#N)n2n1 to NC(=O)CSc1nc2c(c(=O)n1-c1ccccc1)C1(CCCCC1)Cc1ccccc1-2, the “hERG current change (%, negative = inhibition) at 1uM” value rises from -0.451% to 16.4%.

Going from Cc1ccc2c(Cn3ccnc3)cc(=O)oc2c1C to Cc1ccc2nc(C)c3c(c2c1)N(c1ccc(F)cc1)CC3, the “hERG current change (%, negative = inhibition) at 1uM” value falls from 15.6% to -94.5%.

Going from COc1cccc(N2CCc3c(C)nc4ccc(Cl)cc4c32)c1 to Cc1ccc2nc3c(c(N)c2c1)CCN3c1ccccc1.O=C(O)C(=O)O, the “hERG current change (%, negative = inhibition) at 1uM” value rises from -48.5% to -2.46%.

Compared with CSc1nc(C)c2c(n1)N(c1ccc(F)cc1)CC2, Cn1c(=NC(=O)C2CC2)sc2cccc(F)c21 is lower in “hERG current change (%, negative = inhibition) at 1uM” value: 20.1% for the first, 1.19% for the second.

First: CC(=O)N1CCN(c2nc(-c3ccco3)c3c(c2C#N)CC(C)(C)SC3)CC1
Second: CCOC(=O)C1(Cc2cccc(OC)c2)CCN(Cc2cccn2-c2nccs2)CC1
The “hERG current change (%, negative = inhibition) at 1uM” value of the first is higher: 7.62% for the first, -77.7% for the second.

Compared with CCOC(=O)C1(Cc2cccc(OC)c2)CCN(Cc2ccccc2OC)CC1, CCOC(=O)C1(Cc2cccc(OC)c2)CCN(Cc2cccc(O)c2)CC1 is higher in “hERG current change (%, negative = inhibition) at 1uM” value: -18.5% for the first, -9.46% for the second.

First: CCOC(=O)C1(Cc2cccc(OC)c2)CCN(Cc2cccnc2)CC1
Second: CCOC(=O)C1(Cc2cccc(OC)c2)CCN(Cc2cccn2-c2ccccn2)CC1
The “hERG current change (%, negative = inhibition) at 1uM” value of the first is higher: 11.5% for the first, -79.4% for the second.

First: CCOC(=O)C1(Cc2ccccc2)CCN(Cc2cccn2-c2cccnc2)CC1
Second: CCOC(=O)C1(Cc2ccccc2)CCN(Cc2cccn2-c2nccs2)CC1
The “hERG current change (%, negative = inhibition) at 1uM” value of the first is higher: 1.67% for the first, -69.8% for the second.

From PMC4336329 (PLoS ONE, 2015)
